Consider 45 compounds from paper PMC4336329 (PLoS ONE, 2015).

Structures are written as SMILES. Hit rate of the full screen: of about 310,000 compounds, about 14,000 (4.5%) showed an effect of 50% or more. Effects have a minus sign here. For the sample, strong results were picked, then their nearest neighbours and some compounds at random.
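Further: peak tail current of the secondary pulse compared with the same well before compound.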

Sequence of human ether-à-go-go-related gene (hERG) potassium channel (Q12809 whole entry, looked up): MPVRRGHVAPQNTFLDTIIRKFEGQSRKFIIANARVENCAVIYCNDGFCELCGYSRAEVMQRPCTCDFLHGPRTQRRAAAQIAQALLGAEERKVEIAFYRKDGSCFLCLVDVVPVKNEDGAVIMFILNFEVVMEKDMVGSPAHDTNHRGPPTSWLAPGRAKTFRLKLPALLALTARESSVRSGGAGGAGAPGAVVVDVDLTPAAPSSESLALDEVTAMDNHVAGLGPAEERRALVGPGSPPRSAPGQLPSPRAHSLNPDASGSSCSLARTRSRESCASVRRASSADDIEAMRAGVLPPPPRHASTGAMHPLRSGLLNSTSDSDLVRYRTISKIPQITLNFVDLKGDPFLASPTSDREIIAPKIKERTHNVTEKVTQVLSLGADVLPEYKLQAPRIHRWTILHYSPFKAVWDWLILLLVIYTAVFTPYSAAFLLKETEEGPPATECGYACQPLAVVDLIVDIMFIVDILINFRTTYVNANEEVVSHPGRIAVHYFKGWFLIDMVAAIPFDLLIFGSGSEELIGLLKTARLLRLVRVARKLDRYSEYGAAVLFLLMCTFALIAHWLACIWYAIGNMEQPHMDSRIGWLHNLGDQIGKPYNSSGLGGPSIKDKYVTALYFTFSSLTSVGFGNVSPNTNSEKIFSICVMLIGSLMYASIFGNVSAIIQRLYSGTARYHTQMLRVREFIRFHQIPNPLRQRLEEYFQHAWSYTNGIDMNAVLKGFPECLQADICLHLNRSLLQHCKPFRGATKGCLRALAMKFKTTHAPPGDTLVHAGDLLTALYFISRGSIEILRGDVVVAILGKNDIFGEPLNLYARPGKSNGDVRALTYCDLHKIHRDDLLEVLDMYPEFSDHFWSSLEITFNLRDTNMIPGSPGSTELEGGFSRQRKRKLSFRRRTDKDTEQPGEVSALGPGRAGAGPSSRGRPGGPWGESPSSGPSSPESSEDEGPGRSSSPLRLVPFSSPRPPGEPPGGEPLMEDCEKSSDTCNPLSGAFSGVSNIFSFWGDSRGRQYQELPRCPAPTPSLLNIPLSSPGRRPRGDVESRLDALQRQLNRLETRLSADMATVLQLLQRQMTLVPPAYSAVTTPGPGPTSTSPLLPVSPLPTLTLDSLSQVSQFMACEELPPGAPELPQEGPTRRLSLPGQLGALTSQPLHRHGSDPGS

This assay concerns the target human ether-à-go-go-related gene (hERG) potassium channel (human, UniProt Q12809). The assay is described as follows: primary screen, population patch clamp on CHO cells stably expressing hERG; higher = less effect of the substance.
On to `O=C(CN1C(=O)S/C(=C\c2cccc(Cl)c2)C1=O)NC1C=CS(=O)(=O)C1` (stereo not drawn), for which the “hERG current change (%, negative = inhibition) at 10uM” value is 18.1%.

For the compound `Cc1cccn2c(=O)c3cc(S(=O)(=O)c4ccccc4)c(=N)n(CC4CCCO4)c3nc12` (stereo not drawn), the “hERG current change (%, negative = inhibition) at 10uM” value was -15.3%.

On to `CC(c1ccccc1)N1CC(C(=O)N2CCN(c3ccc(F)cc3)CC2)CC1=O` (stereo not drawn), for which the “hERG current change (%, negative = inhibition) at 10uM” value was -65.3%.

For the compound `COc1ccccc1-n1c(SCC(=O)NCC2CCCO2)nc2c([nH]c3ccccc32)c1=O` (stereo not drawn), the “hERG current change (%, negative = inhibition) at 10uM” value was 9.22%.

With `CC(C)C(=O)N1CCN(c2ccccc2NC(=O)COc2ccccc2)CC1`, the “hERG current change (%, negative = inhibition) at 10uM” value is listed as -57.6%.

As to `CN(CC(=O)Nc1ccccc1C(F)(F)F)C(=O)c1ccc(-c2ccc(Cl)cc2)o1`, the “hERG current change (%, negative = inhibition) at 10uM” value is on record as -13.7%.

With `COc1ccc(CC2(CO)CCN(Cc3cccc4nccnc34)CC2)cc1`, the “hERG current change (%, negative = inhibition) at 10uM” value is -70.9%.

For `C=C(C)Cn1c(C2CC(=O)N(c3ccccc3F)C2)nc2ccccc21` (stereo not drawn), the “hERG current change (%, negative = inhibition) at 10uM” value was -27%.

As for `O=c1oc2cccnc2n1CCS(=O)(=O)c1ccc(F)cc1`, the “hERG current change (%, negative = inhibition) at 10uM” value came out at 9.29%.

For the compound `COc1ccc([C@H]2CC(=O)C=C(c3cccc(C(F)(F)F)c3)C2)cc1`, the “hERG current change (%, negative = inhibition) at 10uM” value amounted to -14.4%.

In the case of `Cc1ccc(N=C(NO)c2nonc2N)cc1`, the “hERG current change (%, negative = inhibition) at 10uM” value is 10.1%.

Take `CC(C)CNC(=O)c1nn(Cc2ccccc2)c(=O)c2ccccc12`: the “hERG current change (%, negative = inhibition) at 10uM” value was -16%.

With `O=C(CN(Cc1ccccc1Cl)C(=O)c1csnn1)NC1CCCC1`, the “hERG current change (%, negative = inhibition) at 10uM” value was -13.6%.

As for `COCC(C)n1c(C)cc(C(=O)CSc2nnnn2C2CCCC2)c1C` (stereo not drawn), the “hERG current change (%, negative = inhibition) at 10uM” value was found to be -33.2%.

On to `O=C(COC(=O)c1ccccc1O)Nc1ccc(S(=O)(=O)N2CCCCC2)cc1`, for which the “hERG current change (%, negative = inhibition) at 10uM” value turned out to be 3.29%.

Regarding `COc1ccc(/C=C2\C(=O)NCC(=O)N2Cc2ccccc2)cc1`, the “hERG current change (%, negative = inhibition) at 10uM” value is on record as 4.69%.

As for `Cc1ccc(C(=O)Nc2ccc(NC(=O)c3ccc(C)o3)cc2)o1`, the “hERG current change (%, negative = inhibition) at 10uM” value is -1.94%.

For the compound `Cl.Nc1ccc2c(c1)oc1ccccc12`, the “hERG current change (%, negative = inhibition) at 10uM” value is listed as 4.15%.

Consider `CS(=O)(=O)N(CC(=O)N1CCCCCC1)c1cccc([N+](=O)[O-])c1`, for which the “hERG current change (%, negative = inhibition) at 10uM” value is recorded as -32.7%.

With `O=C(CN1N=C(c2ccc(Cl)cc2)CCC1=O)NCCN1CCc2ccccc2C1`, the “hERG current change (%, negative = inhibition) at 10uM” value was -51.4%.

As to `Cc1ccc(NC(=O)N(CCCN2CCOCC2)Cc2cccs2)cc1C`, the “hERG current change (%, negative = inhibition) at 10uM” value turned out to be -47.6%.

Consider `CCCc1ccc2oc(C(=O)N3CCCC3)c(C)c2c1`, for which the “hERG current change (%, negative = inhibition) at 10uM” value was -7.11%.

For `N#Cc1cc(Sc2ccccn2)c([N+](=O)[O-])cc1C#N`, the “hERG current change (%, negative = inhibition) at 10uM” value is -18.9%.

Consider `CCN(CC)c1ccc(C(=O)N/N=C(\C)c2ccc(OC)c(OC)c2)cc1`, for which the “hERG current change (%, negative = inhibition) at 10uM” value is 3.53%.

`c1ccc(CCC2Cc3ccccc3N2)cc1` (stereo not drawn): the “hERG current change (%, negative = inhibition) at 10uM” value came out at -0.839%.

`C[C@]12CC[C@@H]3c4ccc(OS(=O)(=O)[O-])cc4CC[C@H]3[C@@H]1CCC2=O.[Na+]`: the “hERG current change (%, negative = inhibition) at 10uM” value is reported as 16.9%.

Turning to `CCOc1cc(C(=S)N2CCOCC2)ccc1OS(=O)(=O)c1ccc(Br)cc1`, the “hERG current change (%, negative = inhibition) at 10uM” value is recorded as -1.54%.

For the compound `Cc1ccc(-n2cc(CCCCCCCCC(=O)O)nn2)cc1`, the “hERG current change (%, negative = inhibition) at 10uM” value is recorded as -12.3%.

For `O=[N+]([O-])c1ccc(Sc2nccn2Cc2ccccc2)c([N+](=O)[O-])c1`, the “hERG current change (%, negative = inhibition) at 10uM” value was -57.9%.

In the case of `CN(C)CCOCCOc1ccc(Cl)cc1C(C)(C)C.O=C(O)C(=O)O`, the “hERG current change (%, negative = inhibition) at 10uM” value came to -37.3%.

In the case of `O=C(NC1CCCCC1)c1cc(C2CC2)nn1-c1ccccc1`, the “hERG current change (%, negative = inhibition) at 10uM” value is -51.2%.

In the case of `Nc1nc(Cl)nc2ccc(Br)cc12`, the “hERG current change (%, negative = inhibition) at 10uM” value is given as 7.87%.

Turning to `COc1ccccc1C1CCN(Cc2ccc(Cl)c(Cl)c2)CC1`, the “hERG current change (%, negative = inhibition) at 10uM” value is listed as 12.3%.

Consider `Cc1cc(C(=O)N/N=C/C=C/c2ccc([N+](=O)[O-])cc2)n[nH]1`, for which the “hERG current change (%, negative = inhibition) at 10uM” value is -53%.

Take `O=C(NC(=S)Nc1ncccn1)c1ccccc1Cl`: the “hERG current change (%, negative = inhibition) at 10uM” value was 11.8%.

On to `COc1ccc(C(=O)NC(C)c2nnc(SCC(=O)Nc3nc4ccccc4s3)n2C)cc1` (stereo not drawn), for which the “hERG current change (%, negative = inhibition) at 10uM” value is recorded as -59.4%.

`CCN1CC(CNCc2cn(-c3ccc(OC)cc3)nc2-c2ccccc2Cl)CC1=O` (stereo not drawn): the “hERG current change (%, negative = inhibition) at 10uM” value was determined as -24.4%.

For the compound `CCn1c(CN2CCN(Cc3ccc(C)cc3)C(CCO)C2)nc2ccccc21` (stereo not drawn), the “hERG current change (%, negative = inhibition) at 10uM” value is recorded as -74.7%.

Take `Cc1cccc(NC(=O)Cn2cnc3c(cnn3-c3ccc(F)cc3)c2=O)c1C`: the “hERG current change (%, negative = inhibition) at 10uM” value stood at 2.99%.

Take `C=CCn1c(=O)c(C(=O)NCCN(CC)CC)c(O)c2ccccc21.Cl`: the “hERG current change (%, negative = inhibition) at 10uM” value was -19.2%.

On to `COc1ccccc1NC(=O)CCCCC(=O)Nc1ccccc1OC`, for which the “hERG current change (%, negative = inhibition) at 10uM” value was 7.88%.

`O=C(Cn1cc(C(F)(F)F)ccc1=O)NCc1ccc(F)cc1`: the “hERG current change (%, negative = inhibition) at 10uM” value is given as 15.6%.

With `CC(OC(=O)CCCC(=O)Nc1ccc(F)cc1)C(=O)c1ccccc1` (stereo not drawn), the “hERG current change (%, negative = inhibition) at 10uM” value was -5.79%.

For the compound `CCCCC(c1nnnn1C1CCCC1)N1CCN(C2CCCCC2)CC1` (stereo not drawn), the “hERG current change (%, negative = inhibition) at 10uM” value is listed as -69.8%.

`Cc1ccc2[nH]c(=O)c(CN(CCCN(C)C)C(=S)NCCc3ccccc3)cc2c1`: the “hERG current change (%, negative = inhibition) at 10uM” value came to -42%.
